Source: PubChem (Broad Institute)
Compounds with a hit are over-represented: about 2.9% of the library has one in this group of screens.
PfHsp90 set2: reduces growth (ATP signal) of yeast expressing P. falciparum Hsp90. S. cerevisiae expressing PfHsp90, BacTiter-Glo ATP, 48 h; yeast lacking PDR1 and PDR3 efflux regulators. inhibition, % at 9.4 µM. 0.32% of 310,000 active;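 active = every replicate shows inhibition above about 80%, whatever the replicate mean, limit read from the data; inconclusive = mean inhibition reaches the set limit but some replicate falls short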;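 also: 0% = DMSO neutral controls and 100% = 20 µM radicicol positive controls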
NSD2 HMT inh: NSD2 (human) methyltransferase inhibition | inhibition, % at 12.5 µM | O96028 | NSD2 peptide methylation, AlphaScreen, 120 min | 0.54% of 310,000 active; in the data active = inhibition above about 50%
Glyco luc inh: blocks N-linked glycosylation in D54 reporter cells; AID 588692; reporter increase, % at 12.5 µM; D54 ERlucT glycosylation luciferase reporter, 24 h; percent of 100 nM tunicamycin response; 0.23% of 360,000 active;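 active = mean luciferase reporter signal, scaled so untreated is 0 and the glycosylation-blocking control 100, at or above a set limit in every replicate; inconclusive = mean reaches the limit but not every replicate does; inactive = mean below the limit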;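 also: luciferase carries N-glycosylation sites so blocking glycosylation raises the light; 0% = median of neutral control wells and 100% = median of 100 nM tunicamycin wells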
MITF TRPM1 inh: MITF TRPM1 promoter inhibition in SK-MEL-5 cells; SK-MEL-5 TRPM1 promoter luciferase, 24 h; 0.83% of 330,000 active; inhibition, % at 12.5 µM;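 active = mean inhibition across replicates of 60% or more, whatever share of single replicates reaches that level; inconclusive = some that reach 60%, reason not given; inactive = mean inhibition across replicates below 60%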
Wnt bcat act: Wnt/beta-catenin pathway activation | Wnt/beta-catenin reporter cell assay, activator, plate reader | activation, % at 9.35 µM | 1.2% of 300,000 active; in the data active = activation above about 30%, passing the limit was not always enough; inconclusive = no clear call, values can overlap the other calls;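 also: 0% = neutral control wells and 100% = positive control wells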
MITF TRPM1 HTS: increases MITF-driven TRPM1 promoter luciferase signal | SK-MEL-5 TRPM1-promoter luciferase, 24 h; % of positive control, neutral wells = 0 | activation, % at 12.5 µM | 0.75% of 300,000 active | AID 588334;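 active = mean activation of at least 80% with every replicate also reaching 80%; inconclusive = mean reaches 80% but some replicate falls short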;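 also: 0% = neutral control wells and 100% = parthenolide positive control wells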
Numbers without * were called inactive.

What do the screens show for `CC(=O)OCC(=O)N1N=C(c2ccc3ccccc3c2)CC1c1ccccc1` (stereo not given)?
PfHsp90 set2: -9; NSD2 HMT inh: -2; Glyco luc inh: 1; MITF TRPM1 inh: -3; MITF TRPM1 HTS: 1

How did COc1cc(/C=N/OCC(=O)NC2CCCCC2C)ccc1OCc1ccc(Cl)cc1 (stereo not given) do in these assays?
NSD2 HMT inh: -4; Glyco luc inh: -9; MITF TRPM1 inh: -50; Wnt bcat act: 47*; MITF TRPM1 HTS: 42

Results for C[C@H]1CN([C@@H](C)CO)C(=O)Cc2cc(NC(=O)CCC(F)(F)F)ccc2O[C@H]1CN(C)CC1CC1 ?
PfHsp90 set2: 2; Glyco luc inh: -2; MITF TRPM1 inh: -19; Wnt bcat act: -1; MITF TRPM1 HTS: 13

Results for O=C(NCc1nnc(SCC(=O)N2CCOCC2)o1)c1c(F)cccc1F ?
PfHsp90 set2: -12; NSD2 HMT inh: -2; Glyco luc inh: -2; MITF TRPM1 inh: 4; Wnt bcat act: 8; MITF TRPM1 HTS: -5

Results for O=C(C[C@H]1CC[C@H](NC(=O)Nc2ccccc2F)[C@@H](CO)O1)NCc1ccc(-c2ccccc2)cc1 ?
Wnt bcat act: -3

Results for Cn1nnnc1N=N/C(=N/Nc1ccccc1)c1ccccc1 ?
PfHsp90 set2: 97*; NSD2 HMT inh: 15; Glyco luc inh: 0; MITF TRPM1 inh: 9; Wnt bcat act: -2

What do the screens show for `O=C(Cc1ccc(O)cc1)NC1CCCCCC1`?
PfHsp90 set2: -20; NSD2 HMT inh: -6; Glyco luc inh: -4; MITF TRPM1 inh: -80; Wnt bcat act: 16; MITF TRPM1 HTS: 90*

How did O=C1C=CC(=O)N1c1ccc(O)cc1 do in these assays?
PfHsp90 set2: 109*; Glyco luc inh: 0; MITF TRPM1 inh: 7; Wnt bcat act: 16; MITF TRPM1 HTS: -6

What do the screens show for `CCn1c(SCC(=O)NNC(=O)c2ccc(C)cc2)nnc1-c1ccco1`?
PfHsp90 set2: 3; NSD2 HMT inh: -1; Glyco luc inh: 2; MITF TRPM1 inh: -10; Wnt bcat act: -2; MITF TRPM1 HTS: 13

What do the screens show for `Cc1c(OCC(=O)C(C)(C)C)ccc2c(-c3ccccc3)cc(=O)oc12`?
PfHsp90 set2: 96*; NSD2 HMT inh: -4; Glyco luc inh: -6; MITF TRPM1 inh: -4; Wnt bcat act: -5; MITF TRPM1 HTS: 6

How did O=C(Nc1ccc(N2CCCCC2)cc1)c1cncc(Br)c1 do in these assays?
PfHsp90 set2: -28; NSD2 HMT inh: 6; Glyco luc inh: -7; MITF TRPM1 inh: -122; Wnt bcat act: 39*; MITF TRPM1 HTS: 128*

What do the screens show for `COc1ccc(/C=C/C(=O)c2ccccc2)c(OC)c1`?
PfHsp90 set2: 5; NSD2 HMT inh: 1; Glyco luc inh: -2; MITF TRPM1 inh: -45; Wnt bcat act: 61*; MITF TRPM1 HTS: 54

Results for Cc1ccc(C(C)C)c(OCc2nn(CC(=O)c3ccc(Cl)cc3)c3[n+]2CCCCC3)c1 ?
NSD2 HMT inh: 6; Glyco luc inh: 6; MITF TRPM1 inh: 67*; Wnt bcat act: -6; MITF TRPM1 HTS: -66

How did COc1cc(C2C(C#N)=C(N)OC3=C2C(=O)CC(C)(C)C3)cc([N+](=O)[O-])c1O (stereo not given) do in these assays?
PfHsp90 set2: -35; NSD2 HMT inh: 3; Glyco luc inh: 1; MITF TRPM1 inh: 10; Wnt bcat act: 40*; MITF TRPM1 HTS: -7

How did COc1ccccc1NC(=O)C(C)OC(=O)CCNS(=O)(=O)c1ccc(C)c(C)c1 (stereo not given) do in these assays?
NSD2 HMT inh: -1; Glyco luc inh: 0; MITF TRPM1 inh: 3; Wnt bcat act: 1; MITF TRPM1 HTS: -2

How did Cc1ccc(N/N=C/C=C/c2ccco2)cc1 do in these assays?
PfHsp90 set2: -9; NSD2 HMT inh: -2; Glyco luc inh: -1; MITF TRPM1 inh: -102; Wnt bcat act: 27; MITF TRPM1 HTS: 99*

Results for COC(=O)C1=C(C)N(C)C(=NCC2CC2)NC1CCc1ccccc1 (stereo not given) ?
Wnt bcat act: -1

What do the screens show for `COCCNC(=O)/C(C#N)=C/c1cc(C)n(-c2ccc(C)cc2)c1C`?
PfHsp90 set2: -6; NSD2 HMT inh: 4; Glyco luc inh: -10; MITF TRPM1 inh: -46; Wnt bcat act: 19; MITF TRPM1 HTS: 43

What do the screens show for `CC1OC1c1ccc(-c2ccc(C3OC3C)cc2)cc1` (stereo not given)?
PfHsp90 set2: -11; Glyco luc inh: 0; MITF TRPM1 inh: -86; Wnt bcat act: 18; MITF TRPM1 HTS: 90*

Results for O=C(COc1ccc(Cl)cc1Cl)c1ccc[nH]1 ?
PfHsp90 set2: -1; NSD2 HMT inh: -2; Glyco luc inh: -2; MITF TRPM1 inh: -67; Wnt bcat act: 33*; MITF TRPM1 HTS: 72
